Results filed as inconclusive are left out. Values without a mark were called inactive. Activity calls are given as the source filed them. Calls follow the shape of the dose curve; as a rule, active = well fitted inhibition curve with a large enough effect; inconclusive = small, poorly fitted or top-dose-only effect; inactive = flat fitted curve, though single readings scatter.
Biological target: Galactokinase (Homo sapiens) (UniProt P51570)
Experiment: qHTS for Inhibitors of Human Galactokinase (GALK): SAR round 3
Settings: ADP detection luminescence, 1 h; series mostly up to 57.5 µM; activity change, negative = inhibition: at the top concentration
Description: Inherited deficiency of galactose-1-phosphate uridyltransferase (GALT) can result in a potentially lethal disorder called Classic Galactosemia (OMIM 230400). Several lines of evidence indicate that an elevated level of galactose-1-phosphate (gal-1-p), the product of galactokinase (GALK), is a major, if not sole, pathogenic mechanism in patients with classic galactosemia. Therefore, finding inhibitors of GALK is a potential novel therapy for this inherent metabolic disease and is the long term goal of this project. Active compounds observed in the qHTS GALK assay (AID: 1868) were cherry picked and re-screened for validation. GALK (provided by Kent Lai) was assayed using ATP and D-(+)-Galactose (Sigma-Aldrich cat# G0750) as substrates. Promega ADP-Glo technology was used to detect the ADP product formed after the kinase reaction. Kinase reactions with and without GALK were used as negative and positive controls together with Protein Tyrosine Phosphatase CD45 inhibitor (EMD Bioscience cat# 540215) which is shown to inhibit GALK activity. Decrease in activity corresponds to inhibition of the enzyme, the desired outcome for this assay. NIH Molecular Libraries Probe Production Network [MLPCN] NIH Chemical Genomics Center [NCGC] Grant: MH085689-01 PI Name: Kent Lai, University of Utah
Three uL/well of ATP-buffer solution (35 uM ATP, 20mM HEPES pH8.0, 5 mM MgCl2, 60 mM NaCl, 1 mM DTT, 0.01% BSA final concentration) was dispensed into 1536-well, assay plates (Greiner, solid white medium-binding plates) with Aurora Discovery BioRAPTR Flying Reagent Dispenser (FRD; Beckton-Dickenson). Compound and control solution (23 nL) was transferred to the assay plate using the Kalypsys 1536-pin tool apparatus. One uL/well GALK-galactose solution (5 nM GALK, 100 uM galactose, 20 mM HEPES pH8.0, 5 mM MgCl2, 60 mM NaCl, 1 mM DTT, 0.01% BSA final concentration) was then added using the FRD yielding a total kinase reaction volume of 4 uL/ well. After 1 hour of room temperature incubation, 4 uL Kinase-Glo Plus reagent was added for a final assay volume of 8 uL/well. Luminescence was detected with the ViewLux plate reader (Perkin Elmer, Waltham, MA) after 2 min incubation using a 1 sec exposure time and 2x binning.

Chain of Galactokinase (Homo sapiens) (P51570 whole entry, looked up): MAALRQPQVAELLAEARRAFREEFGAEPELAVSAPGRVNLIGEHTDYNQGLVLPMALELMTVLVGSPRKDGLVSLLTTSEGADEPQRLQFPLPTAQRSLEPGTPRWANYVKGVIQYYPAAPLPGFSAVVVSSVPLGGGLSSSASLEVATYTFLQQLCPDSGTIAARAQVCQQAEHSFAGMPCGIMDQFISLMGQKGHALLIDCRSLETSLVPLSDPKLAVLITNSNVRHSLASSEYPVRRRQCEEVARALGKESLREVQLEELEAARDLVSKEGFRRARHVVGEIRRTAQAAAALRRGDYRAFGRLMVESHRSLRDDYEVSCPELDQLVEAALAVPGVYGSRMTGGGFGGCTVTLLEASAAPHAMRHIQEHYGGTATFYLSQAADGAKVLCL

SMILES	activity change, negative = inhibition [%]	Potency
CC1=C(C(=O)Nc2nccs2)C(c2ccccc2Br)N=C(Nc2nc3ccccc3o2)N1 (centres undefined)	-26.6	–
Cc1cccc2nc(NC3=NC(c4[nH]ncc4Cl)C4=C(CCCC4=O)N3)oc12 (centres undefined)	-0.192	–
Cn1cc(Br)c(C2N=C(Nc3nc4ccccc4o3)NC3=C2C(=O)CCC3)n1 (centres undefined)	–	9.68 µM (active)
Cn1cc(Cl)c(C2N=C(Nc3nc4ccccc4o3)NC3=C2C(=O)CCC3)n1 (centres undefined)	–	12.2 µM (active)
CCCc1ccc(NC(=O)c2ccc3c(c2)NC(=O)CS3)cc1	3.14	–
CC1=C(C(=O)Nc2nncs2)C(c2nn(C)cc2Cl)N=C(Nc2nc3ccccc3o2)N1 (centres undefined)	–	17.2 µM (active)
CC(=O)Nc1ncc(S(=O)(=O)N2CCOCC2)s1	-1.9	–
Cc1ccc2nc(NC3=NC(c4[nH]ncc4Cl)C4=C(CCCC4=O)N3)oc2c1 (centres undefined)	13.9	–
O=C1CCCC2=C1C(c1[nH]ncc1Cl)N=C(Nc1nc3ccc(F)cc3o1)N2 (centres undefined)	0.665	–
